# Whole data set: some 25,000 sequences, median “ln(normalized median fluorescence intensity)” near 7.1, cut for the highest 2% near 10. This is one part of a sample in which the highest values are shown more often than they occur.
# System: PfSIP2 AP2 domain 1 (GST-tagged)
# Assay: gcPBM binding intensity (ln(normalized median fluorescence intensity)); higher = stronger DNA binding
# Summary of the method: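 After 1 h on an Agilent 4 × 180k array of primer-extended double-stranded 36-bp intergenic genomic probes and negative controls, bound GST-tagged P. falciparum DNA-binding domains were detected with Alexa488 anti-GST antibody and scanned at 488 nm. The domains had been expressed in E. coli, and binding took place in 1× PBS with 1% milk, 0.2 mg/ml BSA, 0.5% salmon testes DNA and 0.03% Triton X-100. Binding intensity is the highest Masliner-normalised natural-log median intensity across replicate spots of either probe orientation.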
row,Sequence,gcPBM binding intensity (ln)
1,GATGTATAAAATAATACATGCATGTCCTACATATAT [TGCATGCA_site155],6.89
2,ATATATAATAATTGTAGTACAATTAATAAATAAAAT [XGTACX_site3840],7.08
3,TAAATATATTTATATTGTACATTTATGTTGATACCA [XGTACX_site228],6.88
4,GAAAGAAGCATAAATGTACACACATATTTATATATT [CACACA_site8368],7.04
5,AGACCTTTAATTTGTGTGCACATAATTAGTGTACAT [GTGCAC_site9434],8.49
6,AAAAAAAAAAAAAAAGTGCATTAATAAATTTTAATA,9.57
7,TTTTATTTAGGAGGTGCATGTAATACGGAACATAAT [TGCATGCA_site827],11.2
8,GAAAAATTTAATTATTGTACGTTTCATCTATATTTA [XGTACX_site414],6.91
9,AAAAAAAAAATATTTGAACACACGAGGATATATAAA [CACACA_site139],6.89
10,TTTTGTTTTTTCAATGTGCACTTAGGATGTTTTTAT [GTGCAC_site9565],10.6
11,TATTTTATCATTTGCACACGCACACCGACATAAAAA [CACACA_site4348],7.71
12,AAAATTATTTAGTAAGTGCAAAAAAAAAAAAAAAAA,8.21
13,TTTTTTTTTAAGTTTGCACACATGGAAGACAAAAAT [CACACA_site2505],7.96
14,TCATAAACATTATGCACACAAAAATAAAAAAAAATA [CACACA_site1115],7.52
15,AACAAGTTGCATGGTGCACACATGTATTTATATCTA [CACACA_site5414],11.8
16,TGATAAAATATTAAATTATTTCTTTATTTAAAGATT [CACACA_negctrl_site370],6.67
17,ATCGGTAATATTAACACACACATTTATTTATATTTA [CACACA_site6638],7.01
18,TTTTTCTAATTATGCACACATATCAAAATATTCAAT [CACACA_site2749],9.18
19,TTTGGATAAAAAATATGTACACACATATAGATATCT [XGTACX_site5660],6.9
20,AATATAAGAATATATACACACATAAATACATACATA [CACACA_site4128],7.01
21,CCTAATTTTATTAGGGTGCATTTTTAGTTAAATATA,11.2
22,TACGTCTTTTTTTTGGTGCATAATTTTTTTGTACAA,10.9
23,AATAGAACAAATAAAACACACACATATATATATATA [CACACA_site8893],9.42

row,Sequence,gcPBM binding intensity (ln)
1,ATCATATTTATATTGGTGCATTATGCATGAAATTTA [GTGCAC_site9571],9.94
2,AAAAAAAAATATATATATATATATATATAATAAAAA [CACACA_negctrl_site639],7.48
3,GCTTTAATCTGAAAGTGTACAGATAATATATTTATA [XGTACX_site2462],7.15
4,GAAAGGAAAAGTTGAACACACAAAGTAAACTATAAG [CACACA_site3535],6.7
5,AATATTTACAGACATGCGCACACATAAATAAATAAT [CACACA_site8760],8.81
6,TATATATAATATAGTGCATGTAAAAAATAAACCATG [TGCATGCA_site932],9.18
7,TTAAATACTAAAAAGTGTACACATACATAAAAAATT [XGTACX_site6261],7.32
8,TTAAAAATAAATTCATGTACATAATATATATATATA [XGTACX_site7908],9.25
9,ATTACATACGAGCACACGTAAAAGTATAATATAAAA [GTGCAC_negctrl_site446],6.94
10,TATATATATATAAGTGCACACTGAACCAAGAAAATT [CACACA_site5637],9.97
11,TATATATATATATGTGGTACATAAAATTATTATTTT [XGTACX_site4554],9.55
12,GTTCATTCATTTTAATGTACAAATTTAACTTTTTCT [XGTACX_site680],6.91
13,ATATAAACAAAGCAGTGCACGTAAACAAAACATATA [CACACA_negctrl_site1076],10.4
14,TTTTTTTTTTTTTGTTGTACCCATCATATATACATA [XGTACX_site4342],7.11
15,AATTAATTAAATTAATGTACACATATATTTGTATTC [XGTACX_site2341],7.14
16,ATAGAACAATTCAGAAGTACATAAAAAGAAAAATTT [XGTACX_site3015],6.9
17,TTTTTTTTTTTTTTGTGTACTAATATTATAAATTTT [XGTACX_site4405],7.01
18,ATTAAAAATATAGTCACACATACACCCATATATATT [CACACA_site5394],6.92
19,AAATATAAAGTGCACACACACAAAAAAAGAAAAAAA [CACACA_site6452],11.2
20,TACAGATACGGACACACACACACACCCAGACAAAAA [CACACA_site4432],7.54
21,ATATAATCTGAGTGCACACAAATAAATAAACATACA [CACACA_site422],10.4
22,GTAGACATTATAATGGTGCAAAAAAATTAACAAAAA [GTGCAC_site9891],10.5

# — the supplement of paper PMC11417369
